Experimental data from the supplement of paper PMC3545927.
Some of the results follow. The true hit rate is not given.

B1: HC599 (peptide)
chain: CAMCAVHPTLAGNASASA
B2: HC848 (peptide)
chain: CAFYGKAIPLAGNASASA
B3: HC1580 (peptide)
chain: CALWARMILMAGNASASA
B4: HC224 (peptide)
chain: CATCGFADLMAGNASASA
B5: FS-1547 (peptide)
chain: CANNARAARSAGNASASA
B6: HC1157 (peptide)
chain: CATWLKAKLMAGNASASA
B7: FS-366 (peptide)
chain: CANILRKARSAGNASASA
B8: FS-1659 (peptide)
chain: CATLLRAARSAGNASASA
B9: HC1922 (peptide)
chain: CATTPCSGQWAGNASASA
B10: HC554 (peptide)
chain: CAVYTFYGMWAGNASASA
B11: HC2528 (peptide)
chain: CASTPCSWHLAGNASASA
B12: HC2562 (peptide)
chain: CASTPCSAQLAGNASASA
B13: HC2456 (peptide)
chain: CAEGEVPCHRAGNASASA
B14: HC260 (peptide)
chain: CAGLYHVTNDAGNASASA
B15: HC791 (peptide)
chain: CATLGFGAYMAGNASASA
B16: FS-1673 (peptide)
chain: CAKSARSVRAAGNASASA
B17: FS-3116 (peptide)
chain: CARVCRCARAAGNASASA
B18: FS-811 (peptide)
chain: CAKPAKSARSAGNASASA
B19: FS-1389 (peptide)
chain: CAQPARSVRLAGNASASA
B20: FS-2311 (peptide)
chain: CARSRREASGAGNASASA
B21: FS-1573 (peptide)
chain: CASSSRDPRAAGNASASA
B22: FS-2643 (peptide)
chain: CARARRDPRAAGNASASA
B23: FS-3210 (peptide)
chain: CARSRRPADTAGNASASA
B24: HC1444 (peptide)
chain: CAVQPEKGGRAGNASASA
B25: HC1803 (peptide)
chain: CADAMEECSQAGNASASA
B26: HC2065 (peptide)
chain: CAVVCCSMLYAGNASASA
B27: HC1190 (peptide)
chain: CATFPINAYTAGNASASA
B28: FS-2251 (peptide)
chain: CARAPRSKVPAGNASASA
B29: FS-2819 (peptide)
chain: CARSRRSAFHAGNASASA
B30: FS-3238 (peptide)
chain: CARSRRSYSCAGNASASA
B31: FS-2383 (peptide)
chain: CARSRRSQINAGNASASA
B32: FS-2546 (peptide)
chain: CARAPRDSDAAGNASASA
B33: FS-2309 (peptide)
chain: CARSLRSQIRAGNASASA
B34: FS-3183 (peptide)
chain: CARAPRSPRAAGNASASA
B35: FS-1794 (peptide)
chain: CARSRRSPRAAGNASASA
B36: FS-3080 (peptide)
chain: CARSGRSIINAGNASASA
B37: HC378 (peptide)
chain: CATGWLAGLFAGNASASA
B38: HC1940 (peptide)
chain: CATTPCSGSCAGNASASA
B39: HC366 (peptide)
chain: CAVQLINTNGAGNASASA
B40: HC1326 (peptide)
chain: CARTVVLTESAGNASASA
B41: WN3 (peptide)
chain: CAQKKRGGPAAGNASASA
B42: FS-1152 (peptide)
chain: CAQPARIGRAAGNASASA
B43: FS-203 (peptide)
chain: CATPSRCVRIAGNASASA
B44: HC1537 (peptide)
chain: CAAASLRAFTAGNASASA
B45: HC1626 (peptide)
chain: CALLARGGRAAGNASASA
B46: FS-1425 (peptide)
chain: CATPSRMIRTAGNASASA
B47: HC1038 (peptide)
chain: CAQKLETFWAAGNASASA
B48: FS-99 (peptide)
chain: CATPSRAGRAAGNASASA

Target: furin, P09958
Experiment: furin cleavage Z-score vs untreated control; higher = more cleavage, active = 3.5 or more, inactive = 1 or less, 8 variable residues between constant flanks
Summary of the method: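 Peptides 8 residues long, fused to a cDNA oligonucleotide, were fixed to magnetic beads by the N-terminus and exposed to purified furin. The 0.01 ml reactions contained 50 mM HEPES pH 7.5 with CaCl2 and NaCl at 1:10 enzyme:substrate and ran 7.5, 15 or 30 min. For the cleavage Z-score, log counts of sequenced released DNA were compared with furin-free reactions, lowess-adjusted and scaled by median absolute deviation.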

furin, P09958, sequence (P09958 whole entry): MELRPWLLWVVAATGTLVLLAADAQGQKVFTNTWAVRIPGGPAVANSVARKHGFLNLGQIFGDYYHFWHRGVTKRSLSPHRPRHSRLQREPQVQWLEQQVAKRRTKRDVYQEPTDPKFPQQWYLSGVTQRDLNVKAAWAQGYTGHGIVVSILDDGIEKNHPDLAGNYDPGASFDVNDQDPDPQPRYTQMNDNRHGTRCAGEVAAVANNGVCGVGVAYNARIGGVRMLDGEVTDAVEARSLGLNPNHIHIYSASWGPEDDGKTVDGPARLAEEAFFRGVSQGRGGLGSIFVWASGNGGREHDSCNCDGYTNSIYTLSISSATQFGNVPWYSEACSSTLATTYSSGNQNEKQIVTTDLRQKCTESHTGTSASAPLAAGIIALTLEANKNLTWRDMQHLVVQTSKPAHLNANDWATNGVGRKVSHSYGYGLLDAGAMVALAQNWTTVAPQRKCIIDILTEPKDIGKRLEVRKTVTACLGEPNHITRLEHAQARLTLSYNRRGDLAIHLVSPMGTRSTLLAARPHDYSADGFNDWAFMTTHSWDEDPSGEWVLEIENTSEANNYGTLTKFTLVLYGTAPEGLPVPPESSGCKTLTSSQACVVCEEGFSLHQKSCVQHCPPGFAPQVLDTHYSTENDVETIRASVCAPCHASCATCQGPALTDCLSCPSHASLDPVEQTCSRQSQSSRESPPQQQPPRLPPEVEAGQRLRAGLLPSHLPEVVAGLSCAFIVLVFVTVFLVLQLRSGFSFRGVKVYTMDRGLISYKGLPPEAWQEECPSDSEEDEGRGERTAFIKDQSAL

| Sequence | furin cleavage Z-score (7.5 min) | furin cleavage Z-score (15 min) | furin cleavage Z-score (30 min) |
| --- | --- | --- | --- |
| B1 | -1.6 (inactive) | -0.0857 (inactive) | -0.861 (inactive) |
| B2 | 0.497 (inactive) | -0.506 (inactive) | -2.2 (inactive) |
| B3 | -0.179 (inactive) | -0.799 (inactive) | -1.16 (inactive) |
| B4 | -0.244 (inactive) | -0.821 (inactive) | -0.0608 (inactive) |
| B5 | 5.1 (active) | 5 (active) | 5.02 (active) |
| B6 | 3.1 | 1.6 | 3.5 (active) |
| B7 | 9.27 (active) | 9.75 (active) | 7.85 (active) |
| B8 | 4.67 (active) | 4.38 (active) | 3.86 (active) |
| B9 | -0.163 (inactive) | -0.899 (inactive) | -0.665 (inactive) |
| B10 | -0.934 (inactive) | -0.697 (inactive) | -0.425 (inactive) |
| B11 | 1.37 | 0.165 (inactive) | -0.0279 (inactive) |
| B12 | -1.59 (inactive) | 0.487 (inactive) | 0.259 (inactive) |
| B13 | 1.8 | 1.4 | 0.687 (inactive) |
| B14 | 0.615 (inactive) | -1.34 (inactive) | -0.664 (inactive) |
| B15 | 0.163 (inactive) | -1.28 (inactive) | 0.49 (inactive) |
| B16 | 6.74 (active) | 6.73 (active) | 7 (active) |
| B17 | 5.97 (active) | 5.83 (active) | 6.08 (active) |
| B18 | -0.364 (inactive) | -0.316 (inactive) | 0.253 (inactive) |
| B19 | -0.0259 (inactive) | 0.85 (inactive) | 0.452 (inactive) |
| B20 | 3.7 (active) | 2.31 | 2.33 |
| B21 | -1.14 (inactive) | 0.526 (inactive) | 1.07 |
| B22 | 9.64 (active) | 9.59 (active) | 9.18 (active) |
| B23 | -0.916 (inactive) | -0.606 (inactive) | -2.54 (inactive) |
| B24 | -2.15 (inactive) | -2.12 (inactive) | -0.412 (inactive) |

| Sequence | furin cleavage Z-score (7.5 min) | furin cleavage Z-score (15 min) | furin cleavage Z-score (30 min) |
| --- | --- | --- | --- |
| B25 | -1.34 (inactive) | 0.113 (inactive) | -0.929 (inactive) |
| B26 | -0.464 (inactive) | -0.469 (inactive) | -1.46 (inactive) |
| B27 | -0.0204 (inactive) | -1.04 (inactive) | -0.568 (inactive) |
| B28 | 0.556 (inactive) | 0.0997 (inactive) | 1.62 |
| B29 | 8.26 (active) | 9.19 (active) | 8.92 (active) |
| B30 | 0.584 (inactive) | 1.19 | 2.38 |
| B31 | 1.8 | 3.75 (active) | 2.57 |
| B32 | -0.983 (inactive) | 0.168 (inactive) | 0.352 (inactive) |
| B33 | 0.116 (inactive) | -1.95 (inactive) | 0.712 (inactive) |
| B34 | 9.2 (active) | 8.63 (active) | 8.05 (active) |
| B35 | 11.3 (active) | 13.6 (active) | 9.99 (active) |
| B36 | -0.514 (inactive) | 0.929 (inactive) | 1.74 |
| B37 | 1 | 1.08 | 0.703 (inactive) |
| B38 | -1.36 (inactive) | -1.27 (inactive) | -2.07 (inactive) |
| B39 | 0.569 (inactive) | -1.46 (inactive) | 0.762 (inactive) |
| B40 | 0.659 (inactive) | 0.273 (inactive) | -0.545 (inactive) |
| B41 | 0.322 (inactive) | -1.02 (inactive) | 0.637 (inactive) |
| B42 | 5.34 (active) | 7.28 (active) | 7.16 (active) |
| B43 | 0.645 (inactive) | -1.67 (inactive) | -0.417 (inactive) |
| B44 | -0.944 (inactive) | -0.499 (inactive) | -0.478 (inactive) |
| B45 | 3.15 | 3.33 | 3.52 (active) |
| B46 | 4.04 (active) | 5.44 (active) | 5.33 (active) |
| B47 | 2.24 | -0.183 (inactive) | -1.19 (inactive) |
| B48 | 3.27 | 3.92 (active) | 2.86 |
